The values that follow come from PubChem BioAssay (NCATS).

“And” between values parts separate entries of the source, which are not always exact repeats. Equal values may be shown once. A number with no mark means an inactive call. Results filed as inconclusive are left out. The source made the active and inactive calls. Unless noted, calls come from the whole dose curve; as a rule, active = well fitted curve in the direction sought with a large enough effect; inconclusive = small, poorly fitted or top-dose-only effect, or another doubt; inactive = no such curve, though single readings can be large; an effect the other way counts as inactive or inconclusive.

A short description of assay [1]: qHTS for differential inhibitors of proliferation of Plasmodium falciparum line 3D7 (AID 1876; note: potency is the fitted concentration of half-maximal effect). (In general: Quantitative high-throughput screening tests each substance at several concentrations.)
Assay [2] is described as follows: qHTS for differential inhibitors of proliferation of Plasmodium falciparum line D10 (AID 1877).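 Note: potency is the fitted concentration of half-maximal effect; parasites grown with compound for 72 h before DNA staining.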
Assay [3] is described as follows: qHTS for differential inhibitors of proliferation of Plasmodium falciparum line Dd2 (AID 1882). Note: potency is the fitted concentration of half-maximal effect; nearly all actives have a fitted effect of over 65% in size. The following applies: Potency: Plasmodium falciparum Dd2 proliferation inhibition. An outline of the steps: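 RBC culture, 0.3% parasitemia / 2.5% Hct final; cpd added by pin tool in DMSO; 72 h, 37 C, 5% CO2; lysis buffer + SYBR Green I, o/n RT dark; FI 485/535; norm. to artemisinin 0.29 uM and DMSO.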

Assay [4] can be described thus: qHTS for differential inhibitors of proliferation of Plasmodium falciparum line W2 (AID 1883).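 Note: potency is the fitted concentration of half-maximal effect; parasites grown with compound for 72 h before lysis and staining.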 The following applies: Potency: Plasmodium falciparum W2 proliferation inhibition.
The nature of assay [5]: qHTS for differential inhibitors of proliferation of Plasmodium falciparum line HB3 (AID 1886).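 Note: potency is the fitted concentration of half-maximal effect; parasites grown with compound for 72 h before SYBR Green readout.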 The settings on record: Potency: Plasmodium falciparum HB3 proliferation inhibition.
Assay [6] has as its target ATP-dependent DNA helicase Q1 (Homo sapiens) (UniProt P46063). In words: qHTS Validation Assay for Inhibitors of RecQ-Like Dna Helicase 1 (RECQ1) (AID 2353). An outline of the steps: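 RECQ1T1 50 nM; forked duplex (20 bp + 30-nt ss tails) 200 nM, ATP 2 mM final; pH 8.0, 2 mM MgCl2, 2.5 ug/ml poly(dI-dC); 15 min compound preincubation; discontinuous kinetic read over 2 h at RT.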

The nature of assay [7]: Cytometric Cell-Based qHTS for Inhibitors of the mTORC1 Signaling Pathway in MEF (Tsc2-/-, p53-/-) Cells (AID 2660).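 Note: Tsc2 and p53 null MEFs carrying empty vector with compound for 24 h; percent of cells above a phospho-rpS6 to PI ratio cutoff in each well.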 The procedure, abridged:
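Percent of cells positive for normalized phospho-S6 staining is reported, with the cutoff set from rapamycin (7.5 nM) versus DMSO wells. Tsc2-/-, p53-/- MEFs received compound for 24 hrs.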

Assay [8] is described as follows: High Content Imaging Cell-Based qHTS for Inhibitors of the mTORC1 Signaling Pathway in MEF (Tsc2-/-, p53-/-) Cells (AID 2666).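 Note: percent of cells scored positive for phospho-rpS6 Ser235/236 immunostaining by imaging.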 The settings on record: at 38.3 µM (top of the series). An outline of the steps: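 Inhibition of rpS6 phosphorylation is measured by immunofluorescence imaging in empty-vector Tsc2-/-, p53-/- mouse embryonic fibroblasts after 24 hrs compound exposure at 37 degree Celsius. Results are reported as % positive cells per well.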

A short description of assay [9]: High Content Imaging Cell-Based qHTS for Inhibitors of the mTORC1 Signaling Pathway in MEF Cells (AID 2667).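 Note: Tsc2-/- p53-/- MEFs stably re-expressing wild-type Tsc2 exposed 24 h.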 An outline of the steps: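 Fixed-cell imaging of phospho-S6 (Ser235/236, Alexa-488) after 24 hrs of compound treatment at 37 degree Celsius. Signal was normalized to Hoechst, and thresholds from the highest and lowest wells split cells into % active versus % non-active.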

Assay [10] deals with DNA polymerase III PolC-type (Bacillus subtilis (strain 168)) (UniProt P13267). In words: qHTS Validation Assay for the Inhibitors of DNA Replication in Gram-Positive Bacteria (AID 485295).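 Note: reconstituted holoenzyme with PolC plus beta clamp SSB and primase; PicoGreen fluorescence of double-stranded DNA made on primed circular M13 template.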 An outline of the steps:
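Double-stranded DNA product detected by PicoGreen fluorescence after EDTA quench. Compound incubated with B. subtilis holoenzyme (PolC, beta subunit, SSB, primase) before substrate addition; primed replication of M13Gori with dNTPs and NTPs at room temperature; DMSO defines 0% inhibition.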

In assay [11] the target is Tumor susceptibility gene 101 protein (Homo sapiens) (UniProt Q99816). In words: qHTS Validation Assay for Iinhibitors of HIV-1 Budding by Blocking the Interaction of PTAP/TSG101 (AID 485342; calls by dose curve). An outline of the steps:
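Fluorescence polarization of 50 nM FITC-PTAP peptide bound to 10 uM Tsg101 binding domain was read after 20 min room-temperature incubation with compounds, in 10 mM HEPES pH 7.5, 0.15 M NaCl, 0.01% Tween 20.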

Assay [12] has as its target Beta-2 adrenergic receptor (Homo sapiens) (UniProt P07550). In words: qHTS validation assay of beta-arrestin-biased ligands of beta2-adrenergic receptor (AID 485366). An outline of the steps:
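Screening used a titration range of up to 46 microM in a beta-arrestin recruitment Tango luciferase assay. Cells in 1% FBS medium were treated 18 hr at 37 degrees C, and luminescence was normalized to %Activity.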

Assay [13] concerns the target ATP-dependent 6-phosphofructokinase (Trypanosoma brucei brucei) (UniProt O15648). In words: qHTS Validation Assay to Find Inhibitors of T. brucei phosphofructokinase (AID 485368). An outline of the steps:
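PFK-generated ADP was measured after 45 min at room temperature using ADP-Glo. The reaction contained 0.5 mM F6P and 0.1 mM ATP.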

The nature of assay [14]: Quantitative high throughput screen for delayed death inhibitors of the malarial parasite plastid, 96 hour incubation (AID 488745). Note: potency is the fitted concentration of half-maximal effect; nearly all actives have a fitted effect of over 70% in size. An outline of the steps: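 Luciferase-expressing P. falciparum, infected RBCs 2% Hct/0.1% parasitemia (final); 96 h cpd exposure, 37 C, 5% CO2; RPMI 1640 + 0.5% Albumax, bicarbonate, gentamycin. Readout: luminescence loss = growth inhibition.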

For assay [15], the target named is Thioredoxin reductase 1, cytoplasmic (Rattus norvegicus) (UniProt O89049). Put plainly: qHTS Assay for Substrates of Mammalian Selenoprotein Thioredoxin Reductase 1 (TrxR1) (AID 488772).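 Note: a drop in NADPH fluorescence below the no-compound background marks a TrxR1 substrate.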 The procedure, abridged: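 In this dual-purpose format, potential substrates are identified from the first fluorescence read after selenite addition, not from the 8-minute delta. Rat enzyme is preincubated with NADPH and then with compound at ~22 deg C.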

Assay [16] shares this target. In words: qHTS Assay for Inhibitors of Mammalian Selenoprotein Thioredoxin Reductase 1 (TrxR1) (AID 488773).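 Note: drop in NADPH fluorescence over an 8 min run after selenite addition; nearly all actives have a fitted effect of over 40% in size.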 The following applies: Potency: inhibition. The procedure, abridged: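 Inhibition is scored from the loss of NADPH fluorescence between first and last reads of an 8-min kinetic run. Selenite (400 uM) was the substrate, added after 15 min compound preincubation at room temperature.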

For assay [17], the target named is M-phase phosphoprotein 8 (Homo sapiens) (UniProt Q99549). In words: qHTS Validation Assay for Inhibitors for MPP8 Chromodomain Interactions with Methylated Histone Tails (AID 488949). Note: potency is the fitted concentration of half-maximal effect; nearly all actives have a fitted effect of over 55% in size. The procedure, abridged: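 AlphaScreen proximity signal from streptavidin donor and Ni-chelate acceptor beads (10 ug/mL each) reported binding of MPP8 to trimethyl-K9 H3(1-18) peptide, both at 50 nM. The complex formed 30 min before a 30 min compound exposure at room temperature, in PBS pH 7.4.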

In assay [18] the target is Chromobox protein homolog 1 (Homo sapiens) (UniProt P83916). Put plainly: qHTS Validation Assay for Inhibitors of HP1-beta Chromodomain Interactions with Methylated Histone Tails (AID 488953). Note: potency is the fitted concentration of half-maximal effect; nearly all actives have a fitted effect of over 50% in size. An outline of the steps:
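AlphaScreen proximity readout: streptavidin donor and Ni-chelate acceptor beads, 10 ug/mL final, 30 min dark, RT. Complex of 50 nM HP1-beta and 50 nM b-H3(1-18)K9me3 formed 30 min, then compound-treated 30 min; PBS pH 7.4/0.01% Tween-20.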

The target of assay [19] is Methanococcus maripaludis chaperonin (MmCpn) (UniProt Q6LX38). Put plainly: High-Throughput Screening for Modulators of Cytosolic Chaperonin Activity: MmCpn Primary Screen (AID 488978).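 Note: 50 nM MmCpn enzyme hydrolysing 30 µM ATP at 37 °C.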 The procedure, abridged: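 ATPase activity of 50 nM MmCpn was assayed with 30 uM ATP, 10 minutes at 37C, after a 5 min compound preincubation at room temperature. ADP production was read as HTRF emission at 590 and 665 nm.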
Sequence of Methanococcus maripaludis chaperonin (MmCpn) (Q6LX38 1-543): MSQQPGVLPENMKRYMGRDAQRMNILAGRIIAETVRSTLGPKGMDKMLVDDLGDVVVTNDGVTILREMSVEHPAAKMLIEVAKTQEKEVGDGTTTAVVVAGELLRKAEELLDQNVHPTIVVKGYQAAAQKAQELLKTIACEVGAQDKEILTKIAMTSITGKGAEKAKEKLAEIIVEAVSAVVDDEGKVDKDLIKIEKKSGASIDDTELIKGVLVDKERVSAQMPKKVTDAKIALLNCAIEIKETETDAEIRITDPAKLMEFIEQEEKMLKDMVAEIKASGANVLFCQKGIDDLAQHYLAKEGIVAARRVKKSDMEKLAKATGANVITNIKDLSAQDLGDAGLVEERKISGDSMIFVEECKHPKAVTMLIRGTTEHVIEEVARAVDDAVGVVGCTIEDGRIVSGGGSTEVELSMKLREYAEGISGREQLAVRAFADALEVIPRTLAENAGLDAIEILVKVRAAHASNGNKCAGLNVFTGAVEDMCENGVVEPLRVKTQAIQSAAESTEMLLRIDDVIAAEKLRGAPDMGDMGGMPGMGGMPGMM

Sequence of M-phase phosphoprotein 8 (Homo sapiens) (Q99549 whole entry, looked up): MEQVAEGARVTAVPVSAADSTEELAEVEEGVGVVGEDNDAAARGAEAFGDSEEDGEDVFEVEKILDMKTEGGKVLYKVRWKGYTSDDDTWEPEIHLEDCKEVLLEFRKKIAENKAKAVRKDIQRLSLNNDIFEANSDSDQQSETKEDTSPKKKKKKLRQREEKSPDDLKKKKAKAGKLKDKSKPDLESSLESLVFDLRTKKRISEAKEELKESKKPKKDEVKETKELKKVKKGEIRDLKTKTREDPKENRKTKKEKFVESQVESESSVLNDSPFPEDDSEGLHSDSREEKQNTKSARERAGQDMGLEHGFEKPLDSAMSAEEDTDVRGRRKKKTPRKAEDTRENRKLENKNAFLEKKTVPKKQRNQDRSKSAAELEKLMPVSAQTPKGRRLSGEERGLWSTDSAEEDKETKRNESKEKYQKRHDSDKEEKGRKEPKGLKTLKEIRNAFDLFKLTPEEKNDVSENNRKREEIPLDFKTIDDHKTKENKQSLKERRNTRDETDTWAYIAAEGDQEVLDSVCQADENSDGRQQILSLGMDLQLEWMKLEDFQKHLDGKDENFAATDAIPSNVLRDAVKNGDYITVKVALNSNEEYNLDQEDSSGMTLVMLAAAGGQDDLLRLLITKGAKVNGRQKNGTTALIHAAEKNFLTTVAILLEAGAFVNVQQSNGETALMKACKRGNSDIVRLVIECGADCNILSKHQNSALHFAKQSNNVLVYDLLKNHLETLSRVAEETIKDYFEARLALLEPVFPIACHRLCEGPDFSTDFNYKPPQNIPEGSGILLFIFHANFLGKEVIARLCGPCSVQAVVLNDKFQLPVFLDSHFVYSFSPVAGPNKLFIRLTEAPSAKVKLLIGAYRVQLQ
Sequence of Thioredoxin reductase 1, cytoplasmic (Rattus norvegicus) (O89049 whole entry, looked up): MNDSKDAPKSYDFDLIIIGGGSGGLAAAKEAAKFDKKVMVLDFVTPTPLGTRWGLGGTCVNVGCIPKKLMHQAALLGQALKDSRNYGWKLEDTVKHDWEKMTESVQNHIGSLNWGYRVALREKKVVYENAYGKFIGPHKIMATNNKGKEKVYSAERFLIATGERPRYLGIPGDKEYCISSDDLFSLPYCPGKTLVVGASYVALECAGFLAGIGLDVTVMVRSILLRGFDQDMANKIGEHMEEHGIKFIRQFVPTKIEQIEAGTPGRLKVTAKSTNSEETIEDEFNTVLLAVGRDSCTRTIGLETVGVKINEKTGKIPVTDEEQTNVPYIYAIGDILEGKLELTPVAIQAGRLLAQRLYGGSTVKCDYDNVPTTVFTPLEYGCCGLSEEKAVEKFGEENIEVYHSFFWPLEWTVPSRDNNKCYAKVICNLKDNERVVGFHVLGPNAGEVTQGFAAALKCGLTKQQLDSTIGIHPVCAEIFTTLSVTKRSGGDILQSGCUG
Sequence of Chromobox protein homolog 1 (Homo sapiens) (P83916 whole entry, looked up): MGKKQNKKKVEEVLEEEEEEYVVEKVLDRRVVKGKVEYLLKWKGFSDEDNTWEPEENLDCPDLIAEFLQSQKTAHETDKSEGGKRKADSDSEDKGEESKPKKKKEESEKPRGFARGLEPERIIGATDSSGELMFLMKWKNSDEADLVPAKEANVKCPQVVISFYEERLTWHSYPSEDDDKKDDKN
Sequence of ATP-dependent DNA helicase Q1 (Homo sapiens) (P46063 whole entry, looked up): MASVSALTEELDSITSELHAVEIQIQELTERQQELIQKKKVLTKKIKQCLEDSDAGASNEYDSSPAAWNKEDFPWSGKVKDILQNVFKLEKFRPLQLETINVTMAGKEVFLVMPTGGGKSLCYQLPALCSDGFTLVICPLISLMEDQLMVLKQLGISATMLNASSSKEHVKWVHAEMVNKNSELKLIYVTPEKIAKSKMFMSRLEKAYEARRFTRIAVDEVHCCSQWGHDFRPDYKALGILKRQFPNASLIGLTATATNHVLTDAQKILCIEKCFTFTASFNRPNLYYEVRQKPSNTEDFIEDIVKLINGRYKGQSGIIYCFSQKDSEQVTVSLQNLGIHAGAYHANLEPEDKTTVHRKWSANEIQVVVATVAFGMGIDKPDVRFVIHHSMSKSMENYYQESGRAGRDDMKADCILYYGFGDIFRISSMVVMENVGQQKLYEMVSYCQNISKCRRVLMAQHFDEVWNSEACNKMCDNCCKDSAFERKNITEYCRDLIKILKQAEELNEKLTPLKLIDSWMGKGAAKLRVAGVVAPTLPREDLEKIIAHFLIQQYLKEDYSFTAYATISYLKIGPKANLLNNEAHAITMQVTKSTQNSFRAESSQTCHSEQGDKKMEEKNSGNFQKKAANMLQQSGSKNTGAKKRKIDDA
Sequence of Beta-2 adrenergic receptor (Homo sapiens) (P07550 whole entry, looked up): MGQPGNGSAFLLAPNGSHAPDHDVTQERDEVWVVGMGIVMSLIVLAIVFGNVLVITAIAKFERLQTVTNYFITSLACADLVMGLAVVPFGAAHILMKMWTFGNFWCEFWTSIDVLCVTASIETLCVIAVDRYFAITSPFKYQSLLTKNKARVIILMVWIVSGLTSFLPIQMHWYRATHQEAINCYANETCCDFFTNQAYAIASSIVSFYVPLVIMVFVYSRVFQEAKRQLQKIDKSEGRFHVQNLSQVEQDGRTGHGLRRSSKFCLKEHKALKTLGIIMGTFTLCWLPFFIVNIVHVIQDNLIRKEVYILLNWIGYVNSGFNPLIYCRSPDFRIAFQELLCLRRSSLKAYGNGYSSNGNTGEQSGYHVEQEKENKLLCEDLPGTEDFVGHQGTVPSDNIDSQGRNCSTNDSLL
Sequence of Tumor susceptibility gene 101 protein (Homo sapiens) (Q99816 whole entry, looked up, the tested form may be a part): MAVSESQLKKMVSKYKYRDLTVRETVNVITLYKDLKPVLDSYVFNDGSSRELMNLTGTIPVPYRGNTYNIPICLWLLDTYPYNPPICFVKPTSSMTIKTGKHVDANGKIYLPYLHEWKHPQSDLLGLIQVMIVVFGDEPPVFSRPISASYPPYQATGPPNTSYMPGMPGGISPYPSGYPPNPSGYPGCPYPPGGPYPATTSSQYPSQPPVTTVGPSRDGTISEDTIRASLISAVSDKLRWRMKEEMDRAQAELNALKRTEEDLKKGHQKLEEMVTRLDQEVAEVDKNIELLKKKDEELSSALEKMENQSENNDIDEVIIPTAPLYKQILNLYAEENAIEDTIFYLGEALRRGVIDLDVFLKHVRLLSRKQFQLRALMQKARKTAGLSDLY
Sequence of ATP-dependent 6-phosphofructokinase (Trypanosoma brucei brucei) (O15648 whole entry, looked up): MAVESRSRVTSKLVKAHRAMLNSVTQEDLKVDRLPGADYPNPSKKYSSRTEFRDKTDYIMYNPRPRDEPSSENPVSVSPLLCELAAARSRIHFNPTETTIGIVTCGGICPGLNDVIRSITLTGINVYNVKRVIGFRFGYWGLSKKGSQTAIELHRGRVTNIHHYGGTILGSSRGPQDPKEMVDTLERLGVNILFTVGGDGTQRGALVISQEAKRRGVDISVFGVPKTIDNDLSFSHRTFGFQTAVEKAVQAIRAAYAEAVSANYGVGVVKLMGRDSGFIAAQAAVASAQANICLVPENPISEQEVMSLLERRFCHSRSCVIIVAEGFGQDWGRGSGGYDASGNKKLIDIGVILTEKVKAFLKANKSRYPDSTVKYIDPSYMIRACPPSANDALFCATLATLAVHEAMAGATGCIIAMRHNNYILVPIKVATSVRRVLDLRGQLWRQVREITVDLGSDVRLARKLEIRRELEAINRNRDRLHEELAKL

`O=Nc1c(-c2c(O)[nH]c3ccccc23)[nH]c2ccccc12`: the Potency in [1] is 355 nM (active); in assay [2], 1580 nM (active); in [3], 2240 nM (active); in [4], 398 nM (active); in assay [5], 501 nM (active); in assay [14], 1170 nM (active). Also, the Potency in assay [17] is 6.31 µM (active) and 7.52 µM (active); in [18], 3980 nM (active). The Potency result in assay [6], in assay [9], in assay [10], in assay [13] and in assay [16] was “inactive” in each case. The outcome in [7], in assay [8], in assay [11], in assay [12], in [15] and in assay [19] was inactive.
